Source: PubChem (several laboratories)
Only some compounds are listed: those with a hit (about 3% of all), similar ones and a draw of the others.
NALP1 yeast inh: NALP1 inhibition | actives 0.61% (n = 280,000) | S. cerevisiae NALP1/ASC/caspase-1 growth, X-gal OD620, 72 h | inhibition, % at 10 µM; in the data active means inhibition mostly above about 24%, no sharp cut-off; inactive means mostly below about 32%
CHT inh: inhibits the human high affinity choline transporter | Q9GZV3 | CHT-expressing cells, membrane potential dye, choline response; hits give low values | B-score at 10 µM | actives 0.86% (n = 310,000) | AID 488975;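 active means B-score over 3 SD under the library average, and starting fluorescence ratio not unusually high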;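 further: choline stimulus applied at its EC90 after an EC20 pre-addition; B-score computed on integrated fluorescence ratio after choline addition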
Target sequence (Q9GZV3 whole entry, looked up): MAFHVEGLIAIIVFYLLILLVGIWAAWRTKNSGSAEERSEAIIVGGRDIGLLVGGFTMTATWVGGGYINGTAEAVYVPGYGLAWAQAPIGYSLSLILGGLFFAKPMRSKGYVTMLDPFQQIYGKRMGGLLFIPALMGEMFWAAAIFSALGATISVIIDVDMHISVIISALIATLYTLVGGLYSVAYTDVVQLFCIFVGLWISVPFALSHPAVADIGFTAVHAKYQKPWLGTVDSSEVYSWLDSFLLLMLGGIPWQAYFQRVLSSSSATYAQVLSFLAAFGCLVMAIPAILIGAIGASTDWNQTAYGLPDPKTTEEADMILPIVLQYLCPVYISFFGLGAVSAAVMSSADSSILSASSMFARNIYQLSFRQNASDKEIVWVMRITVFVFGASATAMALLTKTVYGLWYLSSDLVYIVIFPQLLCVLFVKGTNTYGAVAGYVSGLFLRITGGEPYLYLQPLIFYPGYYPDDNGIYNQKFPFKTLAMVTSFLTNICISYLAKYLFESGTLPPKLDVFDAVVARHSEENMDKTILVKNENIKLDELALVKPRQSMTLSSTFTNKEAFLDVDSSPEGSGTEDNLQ
Mot1-301 SUMO: blocks SUMOylation pathway, rescuing yeast Mot1-301 growth. actives 1% (n = 320,000). AID 2716. growth rescue, % at 18.8 µM. S. cerevisiae Mot1-301 growth rescue, ATP luminescence, 38.5C; percent above DMSO median, 100 means doubled;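 active means every valid replicate shows activation above 250% relative to neutral control wells; inactive means the rest, any valid replicate at or below 250%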
NLRP3 yeast inh: NALP3 inhibition in yeast | Yeast reconstituted NLRP3/ASC/caspase-1, beta-gal luminescence, 24 h | inhibition, % at 10 µM | actives 0.39% (n = 330,000) | AID 2825;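 active means inhibition of 50% or more; inactive means inhibition below 50%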
Bfl-1 A1 inh: inhibitors of the anti-apoptotic protein A1, read as caspase activation; MEF A1-2A-BIM cells, Caspase-Glo 3/7 luminescence, 3 h; percent of clofoctol response, vehicle zero; caspase activation, % (concentration not given with the values); actives 0.066% (n = 330,000);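 active means over half of replicate activation scores above 10%, or exactly half above 10 with the replicate mean above 10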
CHT PAM: allosterically activates the human high affinity choline transporter | CHT-expressing cells, membrane potential dye, choline EC20; hits give high values; LV-AA mutant CHT in HEK293 cells | AID 488977 | actives 0.49% (n = 310,000) | B-score at 10 µM | Q9GZV3;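 active means initial fluorescence not abnormally high and integrated response B-score, plate-corrected, over 3 SD above library mean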
CHT inh conf: confirmation of human choline transporter CHT inhibitors; shares compounds with CHT inh; CHT-expressing cells, choline membrane potential dye; LV-to-AA substituted CHT, HEK293 cells; CHT activity remaining % of control (hits give low values), % at 10 µM; actives 70% (n = 2,400);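 active means choline transporter activity left, mean of duplicates at 10 µM, below buffer-only control mean minus 3 SD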;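 further: depolarization triggered by choline at its EC90 following an EC20 pre-addition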
HEK293 CHT ctr: counter-screen for CHT inhibitors: effect in parental HEK293 cells | shares compounds with CHT inh | membrane potential dye, choline response; active = decrease or increase beyond buffer ±3SD | membrane potential ratio readout (active if shifted either direction beyond buffer ±3SD; no single direction) at 10 µM | actives 4% (n = 2,400);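 further: parental cells lack the transporter so any hit is non-specific; ratio is peak minus trough fluorescence over baseline after EC90 choline challenge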
Hits are given with their value; i = inactive; nt = no result shown.

SMILES	NALP1 yeast inh	CHT inh	Mot1-301 SUMO	NLRP3 yeast inh	Bfl-1 A1 inh	CHT PAM	CHT inh conf	HEK293 CHT ctr
CC(=O)c1cccc(N(CC(=O)NC2CCCCC2)C(=O)Cn2nnc(-c3ccccc3)n2)c1	i	i	i	i	i	i	nt	nt
O=C(NC1CCCCCCC1)c1ccc(CNc2c(N3CCOCC3)c(=O)c2=O)cc1	i	-9.4	i	i	i	i	13%	i
COc1ccc(CN(CC(=O)NCC2CCCO2)C(=O)CCC(=O)Nc2nccs2)cc1 (configuration not stated)	i	i	i	i	i	i	nt	nt
O=C(CSc1nc2ccccc2[nH]1)c1ccc2c(c1)OCO2	i	-6.1	i	i	i	i	36%	i
Cc1onc(-c2ccccc2Cl)c1C(=O)Oc1cccc2cccnc12	i	-5.5	nt	i	i	i	i	i
COc1cc(NC(=O)C2CCCN(S(=O)(=O)c3ccc4c(c3)oc(=O)n4C)C2)cc(OC)c1 (configuration not stated)	i	i	i	i	i	i	nt	nt
COc1ccccc1NC(=O)CSc1nc(N)c(C#N)cc1C#N	i	i	i	i	i	i	nt	nt
Cc1cc2[nH]c3ccccc3c2c(C)n1	i	-7.27	i	i	i	i	33.7%	i
COc1cccc(N2CCN(c3ncnc4c3[nH]c3ccc(F)cc34)CC2C)c1 (configuration not stated)	i	-7	i	i	i	i	63%	i
Nc1ccccc1-c1nc2ccccc2[nH]c1=O	i	i	i	i	i	i	nt	nt
Cc1ccc(N2NC(=O)/C(=C\c3cc4c(cc3[N+](=O)[O-])OCO4)C2=O)cc1C	i	-5.03	i	nt	i	i	42.3%	i
C=CC[C@@H](CC(=O)OC(C)(C)C)C(=O)OC[C@H]1CCCN1C(=O)[C@@H](CC=C)CC(=O)N(CCO)Cc1ccccc1	nt	nt	i	i	i	nt	nt	nt
Clc1cccc(CNCCNCc2cccc(Cl)c2)c1	i	-7.01	i	i	i	i	69.8%	i
CC(C)Oc1ccc(/C=N/NC(=O)C(CSCc2ccccc2)NC(=O)c2ccc([N+](=O)[O-])cc2)cc1 (configuration not stated)	i	-5.5	i	i	i	i	i	i
CO/N=C\Cc1oc(=O)c(NC(=O)c2ccccc2)cc1C(=O)OC	i	i	i	i	i	i	nt	nt
CSc1nnc(Cc2cc(=O)[nH]c(=O)[nH]2)n1-c1cc(C)ccc1C	i	i	i	i	i	i	nt	nt
Nc1ncc(Br)cc1S(=O)(=O)Nc1cc(C(F)(F)F)cc(C(F)(F)F)c1	i	-12	i	i	i	i	29%	i
O=C(CCN1C(=O)S/C(=C\c2ccccc2)C1=O)Nc1ccc(O)cc1C(=O)O	i	i	i	i	i	i	nt	nt
COc1ccc(OC)c(NC(=O)CS(=O)(=O)Cc2ccccc2)c1	i	nt	nt	i	nt	nt	nt	nt
COC(=O)c1ccccc1NC(=O)CSc1nc2cccnc2n1C	i	-5.9	i	i	i	i	i	i
NC(=O)CC(NC(=O)c1ccc(Br)cc1)c1ccc(N2CCCCCC2)c([N+](=O)[O-])c1 (configuration not stated)	i	-7.74	i	i	i	i	58.6%	i
CCCc1cc(=O)oc2cc(OC(C)C(=O)NCCCn3ccnc3)ccc12 (configuration not stated)	i	i	i	i	i	i	nt	nt
Cc1cccc(N2CCN(C(=O)Cc3c(C(=O)O)[nH]c4ccc(Cl)cc34)CC2)c1C	i	-11	i	i	i	i	56%	i
CC(/C=N/NC(=O)c1cc(-c2ccncc2)nc2ccccc12)=C\c1ccco1	nt	-7.5	i	i	i	i	40.4%	i
Cc1cccc(C)c1OCc1cc(C(=O)N2CCN(C3CCCC3)CC2)no1	i	-6.3	i	i	i	i	53%	i
SMILES	NALP1 yeast inh	CHT inh	Mot1-301 SUMO	NLRP3 yeast inh	Bfl-1 A1 inh	CHT PAM	CHT inh conf	HEK293 CHT ctr
CC(CC(=O)O)Nc1ccccc1O (configuration not stated)	i	i	i	i	i	i	nt	nt
Cc1nn(C(C)C(=O)NCCCN2CCCC2)c(=O)c2nn(-c3ccccc3)c(C)c12 (configuration not stated)	i	i	i	i	i	i	nt	nt
CCCCNC(=S)Nc1ccc([N+](=O)[O-])cc1	i	-9.2	i	i	i	i	35%	i
CCc1ccc(S(=O)(=O)NCc2cn3ccsc3n2)s1	i	i	i	i	i	i	nt	nt
Nc1cccc(-c2nc3ccccc3s2)c1	i	i	i	i	i	i	nt	nt
CC(C)Sc1nnc(NC(=O)c2ccc3c(c2)OCO3)s1	i	i	i	i	i	i	nt	nt
O=C(Cc1ccc(-n2c(=O)c3ccccc3n(Cc3ccccc3F)c2=O)cc1)NCC1CCCO1 (configuration not stated)	i	-7.8	i	i	i	i	41%	i
O=C(Nc1nc(-c2ccccc2)cs1)c1ccccc1NS(=O)(=O)c1ccc(F)cc1	i	-8	i	i	i	i	42%	i
CCOC(=O)c1cnc2c(Cl)cc(Cl)cc2c1NCCOCCO	i	-10.4	i	i	i	i	33.8%	i
O=C(c1ccccc1Br)N1CCN(c2ccc([N+](=O)[O-])c(N3CCOCC3)c2)CC1	i	i	i	i	i	i	nt	nt
N#CCSc1ncnc2ccccc12	i	i	i	i	i	i	nt	nt
C=CCn1c(SCc2ccc(F)cc2)nc2c1c(=O)[nH]c(=O)n2C	i	-6	i	i	i	i	i	i
Cc1[nH]c2ccc(Cl)cc2c(=O)c1CN1CCCC1	i	i	i	i	i	i	nt	nt
COC(CSc1nc(N)c2c3c(sc2n1)CN(C)CC3)OC	i	i	i	i	i	i	nt	nt
COC(=O)c1sc(NC(=O)c2cc(C)on2)nc1C	i	i	i	i	i	i	nt	nt
CC(=O)C1=C(O)C=C(c2ccco2)CC1c1ccco1 (configuration not stated)	i	-5.05	i	i	i	i	i	i
COc1ccc(OC)c(NC(=O)COC(=O)C2CCCCC2)c1	nt	nt	i	i	i	nt	nt	nt
CCOc1cccc2sc(N(CCN(CC)CC)C(=O)c3ccc(S(=O)(=O)N4CCCC4)cc3)nc12	i	i	i	i	i	i	nt	nt
Cn1c(SCc2ccc(Br)cc2)nc2ccccc2c1=O	i	i	i	i	i	i	nt	nt
